Screens as filed in PubChem.
Shown are actives, neighbours in structure and some others; about 9.2% of the full set was active somewhere.
ELG1 genotox = genotoxicity induction in ELG1-luciferase HEK293T cells; HEK293T ELG1-luciferase reporter, luminescence, 16 h; Potency, µM (titrated, usually from 46 µM), for the others: at the top dose activity change, positive = activation, usual class: activators; 330,000 tested, 1.3% active; also: % of control where 0% means no effect; nearly all actives have a fitted effect of over 60% in size
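ELG1-luciferase HEK293T cells, 2,000/well; compound pinned in; 16 hr, 37 °C, 5% CO2; ONE-Glo, 30 min RT; luminescence on CCD imager.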
FLuc modulator = counter-screen for miR-21 project: firefly luciferase inhibitors or activators. 360,000 tested, 6.9% active. AID 588342. P08659. Potency, µM (highest dose often 57.5 µM), without a hit: at the top dose activity change, negative = inhibition, hits mostly inhibitors. purified FLuc, Km substrates, luminescence inhibition;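 also: plate controls were vehicle for no effect and reference inhibitor for full effect; nearly all actives have a fitted effect of over 55% in size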
Target sequence (P08659 whole entry, looked up): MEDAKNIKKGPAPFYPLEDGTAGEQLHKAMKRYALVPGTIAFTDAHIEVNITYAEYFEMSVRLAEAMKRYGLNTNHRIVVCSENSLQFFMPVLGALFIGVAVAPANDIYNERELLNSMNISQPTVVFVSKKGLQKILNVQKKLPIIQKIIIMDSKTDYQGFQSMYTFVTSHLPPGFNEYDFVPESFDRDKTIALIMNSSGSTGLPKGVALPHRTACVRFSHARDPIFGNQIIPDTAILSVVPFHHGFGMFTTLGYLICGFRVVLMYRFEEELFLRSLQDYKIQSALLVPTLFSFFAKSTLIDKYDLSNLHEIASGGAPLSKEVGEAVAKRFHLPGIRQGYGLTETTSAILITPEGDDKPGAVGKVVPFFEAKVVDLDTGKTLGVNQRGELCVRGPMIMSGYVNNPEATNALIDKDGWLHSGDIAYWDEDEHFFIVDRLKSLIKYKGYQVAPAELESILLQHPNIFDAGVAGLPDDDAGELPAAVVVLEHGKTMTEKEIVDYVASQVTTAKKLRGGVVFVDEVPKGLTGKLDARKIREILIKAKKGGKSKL
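Purified P. pyralis luciferase, 10 nM final, with Km-level 10 uM D-luciferin and 10 uM ATP in 50 mM Tris acetate pH 7.5, 10 mM Mg acetate, 0.01% Tween-20, 0.05% BSA; 6-point qHTS titration about 60 µM downward; luminescence read.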
Rab9 prom act = Rab9 promoter activation. 320,000 tested, 2.8% active. Potency, µM (top dose mostly 9.22 µM), without a hit: top-dose activation, negative = inhibition, hits mostly activators. Huh7 Rab9 promoter-luciferase reporter, luminescence, 24 h; also: % of control where 0% means no effect; nearly all actives have a fitted effect of over 60% in size
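Measured in stably transfected Huh7 cells bearing a Rab9 promoter–luciferase construct: 24 h compound treatment at 37 °C, followed by luminescence detection.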
SMN2 splice enh = enhancers of SMN2 splice variant expression. HEK293 SMN2-luciferase splicing reporter, luminescence, 30-36 h. 210,000 tested, 2.8% active. Potency, µM (top dose mostly 46.1 µM), for inactives: at the highest dose activity change, positive = activation, most hits filed as activators. AID 1458; also: % of control where 0% means no effect; nearly all actives have a fitted effect of over 55% in size
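HEK293 cells carry an SMN2 minigene-luciferase reporter in which exon 7 inclusion puts luciferase in frame. Cells were seeded at 2000 cells/well, attached for 10-12 hours, then exposed to compounds for 30-36 hours at 37C before ONE-Glo luminescence.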
ELG1 DNA repair = ELG1-dependent DNA repair inhibition; Potency, µM (series often up to 46.1 µM), inactives show at the highest dose activity change, negative = inhibition, usual class: inhibitors; 330,000 tested, 2.3% active; AID 504467; HEK293T ELG1-luciferase reporter, luminescence, 16 h; DNA damage induced by 5-fluorouridine; also: % is scaled to controls: 0 for no effect and ±100 for the full control effect; nearly all actives have a fitted effect of over 55% in size
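Overnight (16 hr) co-exposure of 2,000 cells/well to 5-fluorouridine and compound at 37 °C preceded detection. Luciferase was quantified via ONE-Glo luminescence; loss of signal denotes inhibition.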
NPC1 promoter act = activates the NPC1 promoter. Potency, µM (series often up to 9.22 µM), for inactives: at the highest dose activation, actives largely listed as activators. Huh7 NPC1 promoter luciferase reporter, 24 h. 320,000 tested, 2.4% active; also: % of control where 0% means no effect; nearly all actives have a fitted effect of over 60% in size
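Huh7 cells stably carrying NPC1 promoter–luciferase, plated in Opti-MEM with 10% FBS for 2 h, were exposed to compound in DMSO for 24 h at 37 °C; luciferase reagent was added for 10 min and luminescence read.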
Active calls of the source: *; ? = inconclusive; · = no result given; [ ] = another dose, or the depositor's remark. Calls follow the shape of the dose curve; as a rule, active = well fitted curve in the direction sought with a large enough effect; inconclusive = small, poorly fitted or top-dose-only effect, or another doubt; inactive = no such curve, though single readings can be large; an effect the other way counts as inactive or inconclusive. Potency is read from the fitted curve at half-maximal effect.

SMILES	ELG1 genotox	FLuc modulator	Rab9 prom act	SMN2 splice enh	ELG1 DNA repair	NPC1 promoter act
COC(=O)CNc1nc(-c2ccncc2)nc2ccccc12	-1%	1%	2%	-3%	?	-3%
COc1ccc(-c2noc3c2-c2nc(-c4c(F)cccc4F)sc2CC3)cc1	13%	5%	-5%	·	-16%	-10%
CCOC(=O)c1c[nH]c2ccc3ccccc3c2c1=O	-4%	?	0%	·	-5%	-1%
O=C(/C=C/c1ccc2c(c1)OCO2)Nc1nc(-c2ccccc2)cs1	-6%	3µM*	-2%	-62%	18µM*	-4%
CCCCc1nnc(NC(=O)c2ccc3c(=O)n4c(nc3c2)CCC4)s1	1%	-1%	2%	·	0%	-2%
CCCS(=O)(=O)N1CCC(C(=O)NC2CCC(C)CC2)CC1 (centres undefined)	?	-16%	4µM*	·	?	?
Cc1ccc2nc(-c3ccccc3C)oc(=O)c2c1	0%	6µM*	1%	·	4%	-2%
O=C(O)CCCN1C(=O)C2C3CC(C2C1=O)C1C(c2ccccc2)c2sc(=O)n(-c4ccccc4)c2SC31 (centres undefined)	-5%	-12%	-2%	-7%	13%	-23%
CSc1nnc(NC(=O)c2cc(=O)c3cc(C)c(C)cc3o2)s1	·	-20%	·	-10%	·	·
Cc1cc(C)cc(OCC(=O)Nc2cccc(C(=O)O)c2)c1	27%	15µM*	?	?	?	?
COc1ccc(-c2cn3cc(C(=O)NN)ccc3n2)cc1	?	7.6µM*	0.32µM*	·	?	?
Cc1cc(C)c[n+](C(C)C(=O)c2ccc(Cl)cc2)c1 (centres undefined)	-3%	0%	1%	·	1%	-5%
O=C(C[C@@H]1C/C=C/CC[C@@H](Cc2ccc(F)cc2)C(=O)O[C@@H](c2ccccc2)CNC1=O)NCCO	-7%	·	·	·	7.3µM*	·
Cc1ccc(-c2cc(NC(=O)COc3ccc(Cl)cc3C)on2)cc1	·	0%	·	15%	·	·
Cc1ccc(C(=O)/C=C\C(=O)c2ccc(C)cc2)cc1	?	?	0%	24%	?	-8%
Cc1ccc(Nc2ncnc3c2oc2ccccc23)cc1	7.3µM*	3.4µM*	2µM*	13µM*	?	2.5µM*
O=C1CC(c2ccccc2)CN1C(=O)c1cncc(Br)c1 (centres undefined)	2%	6%	-5%	·	6%	-2%
CCc1nc2ccccc2c(C(=O)OCc2nc3ccccc3c(=O)[nH]2)c1C	-10%	·	·	·	13µM*	·
Cc1ccc(OCc2cc(C(=O)NC(C)Cc3cnccn3)no2)cc1C (centres undefined)	0%	-21%	4%	·	3%	-5%
CCOc1ccc(NC(=O)CCNC(=O)C2CCN(S(=O)(=O)c3ccccc3)CC2)cc1	3%	3%	2%	·	0%	0%
O=C1C=C(N2CCCCCC2)C(=O)N1c1ccc(Cl)cc1	?	2.1µM*	2.2µM*	·	?	1.6µM*
COC(=O)c1ccccc1NC(=O)CN1CCCCCC1	0%	2%	4%	·	-3%	-3%
COc1cccc(NC(=O)Nc2cccs2)c1	2%	24µM*	?	?	?	19%
CCc1ccccc1N(CC(=O)NC1CCCCC1)C(=O)CCCC(=O)Nc1ccccn1	-7%	2%	4%	·	1%	-1%
CC(CCn1cccn1)NC(=O)CCc1nnc(C2CCCCC2)o1 (centres undefined)	1%	-1%	-8%	·	?	-8%
SMILES	ELG1 genotox	FLuc modulator	Rab9 prom act	SMN2 splice enh	ELG1 DNA repair	NPC1 promoter act
CCN(CC)c1ccc(C=C2C(=O)OC3(CCCC3)OC2=O)cc1	5%	?	-2%	-1%	?	-1%
CCc1cccc2c(-c3ccccc3)c3c(nc12)OCC3	·	·	·	-27%	·	·
O=C(c1ccc(CSc2nc3ccncc3n2Cc2ccccc2)cc1)N1CCCCCC1	·	17µM*	·	-28%	·	·
COc1ccc(OC)c(S(=O)(=O)N/N=C\c2c[nH]c3ccccc23)c1	-5%	4%	-1%	·	-3%	-7%
O=C(O)CCC(=O)Nc1cccc(-c2nc3ccccc3o2)c1	0%	11µM*	0%	·	1%	1%
COc1ccc(OC)c(/C=C2\SC(=S)N(C(C(=O)O)c3ccccc3)C2=O)c1 (centres undefined)	-2%	-9%	0%	·	-3%	6%
CCc1ccc(C(=O)N/N=C/c2ccc(Cl)cc2Cl)nc1	6%	7.6µM*	22%	26%	?	10%
O=C(c1ccco1)N1CCN(c2ncnc3c2[nH]c2ccccc23)CC1	3%	-7%	0%	-33%	?	6%
CC(Sc1nc(-c2ccc(F)cc2)cs1)C(=O)N1c2ccccc2CC1C (centres undefined)	-10%	0%	-4%	-34%	26µM*	-1%
CN=C(Nc1cc(Cl)ccc1Cl)SC1CC(=O)N(c2ccc(C(=O)OC)cc2)C1=O (centres undefined)	-14%	-2%	-8%	-4%	-22%	-6%
C[C@H](NC(=O)c1nc[nH]c1C(=O)NCc1ccc(CNC(=O)OC(C)(C)C)cc1)C(=O)OC(C)(C)C	-8%	1%	0%	·	8.2µM*	3%
O=C(Nc1ccc(Cl)cc1)Nc1ccccc1C(=O)O	?	0.48µM*	0.45µM*	13µM*	?	0.35µM*
COc1ccc(/C=C/c2ccc3cccc(O)c3n2)cc1Br	?	6µM*	16%	·	?	?
CN(CC(=O)Nc1cccc(F)c1)C(=O)c1ccc(OCc2cn3ccccc3n2)cc1	5%	·	·	·	?	·
S=C(Nc1ccc(Cl)cc1)Nc1ccc2c(c1)OCCO2	11%	11µM*	?	·	?	?
Cc1cc(-c2csc3ncnc(N4CCN(C)CC4)c23)cc(C)c1C	-13%	1%	-4%	·	-19%	2%
COc1ccccc1N(C)S(=O)(=O)c1ccc(C(=O)NCCc2ccc(F)cc2)cc1	-30%	1%	4%	·	?	-1%
O=C(Nc1nccs1)c1csc2c1CCCC2	8%	13µM*	28%	26%	?	28%
O=C(NC(=S)NCc1ccccc1)c1ccc2c(c1)OCO2	12%	?	17%	21%	?	12%
Cc1cc(C)nc(NC(=O)c2ccc(Br)s2)n1	0%	2%	10%	·	0%	-1%
Cc1ccc2[nH]c3c(=O)n(CC(=O)N4CCN(c5ccccc5F)CC4)ncc3c2c1	·	0%	·	·	·	·
N=C(N)SCc1nc(-c2ccc(Cl)cc2)no1	·	·	·	0%[9.22 µM]	·	·
CCCSc1nc2c3c(sc2c(=O)[nH]1)CC(C)(CC)OC3 (centres undefined)	4%	5.4µM*	3%	9%	-2%	5%
O=C(Nc1nc(=O)[nH]s1)c1ccccc1	2%	-17%	3%	-5%	-10%	0%
CCOC(=O)c1csc(NC(=O)c2cc(OC)c(OC)c(OC)c2)n1	2%	-3%	-4%	-8%	5.8µM*	-4%
